These results are taken from the supplement of paper PMC6897291.

Where a name gives a salt, the structure may show the parent alone.

In the assay the test system is RIVA. In words: growth inhibition by drug plus 177Lu-lilotomab satetraxetan (1 - RLU/untreated control) (fraction); higher = stronger inhibition. The settings on record: 10 nM; time (day): 6; 177Lu-lilotomab satetraxetan 0.5 ug/ml. The procedure, abridged:
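Growth inhibition was calculated from RealTime-Glo RLU against untreated no-drug wells. Values equal 1 − RLU/mean of 48 untreated no-drug wells per plate, read daily from day 3 after 1 h at 37°C. RIVA and U-2932 cells, with or without 18 h pretreatment by a radiolabelled anti-CD37 antibody conjugate (~600 MBq/mg; 0.5 µg/ml RIVA, 1 µg/ml U-2932), were washed and plated at 3,000 cells/well on compound-printed plates at 10/100 nM (RIVA) or 10/1,000 nM (U-2932).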
As to `COc1ccc(S(=O)(=O)Nc2cccnc2Nc2ccc(O)cc2)cc1`, the “growth inhibition by drug plus 177Lu-lilotomab satetraxetan” value (shortened to “growth inhibition”) was found to be 0.533.

With `C[C@]12CCC(=O)C=C1CC[C@@H]1[C@@H]2[C@@H](O)C[C@@]2(C)[C@H]1CC[C@]2(O)C(=O)CO` [Hydrocortisone (Cortisol)], the “growth inhibition” value was 0.608. Regarding `COc1cc(OC2CCN(C)CC2)ccc1Nc1ncc2c(n1)n(C1CCCC1)c(=O)n2C`, the “growth inhibition” value amounted to 0.587.

Consider `Nc1nc(F)nc2c1ncn2[C@@H]1O[C@H](CO)[C@@H](O)[C@@H]1O` [Fludarabine (Fludara)], for which the “growth inhibition” value came out at 0.585. The same measure for `Nc1nc(Nc2ccc(S(N)(=O)=O)cc2)nn1C(=O)c1c(F)cccc1F`: 0.556; for `Nc1ncn([C@@H]2O[C@H](CO)[C@@H](O)[C@H]2O)c(=O)n1` [Azacitidine (Vidaza)]: 0.5. The same measure for `COc1cc2nccc(Oc3ccc(NC(=O)NC4CC4)c(Cl)c3)c2cc1C(N)=O` [E7080 (Lenvatinib)]: 0.496; for `Nc1ccn([C@@H]2O[C@H](CO)[C@@H](O)[C@@H]2O)c(=O)n1` [Cytarabine]: 0.644. On to `Nc1cccc2c1C(=O)N(C1CCC(=O)NC1=O)C2=O` (stereo not drawn) [Pomalidomide], for which the “growth inhibition” value amounted to 0.555.

As to `CN(C)c1nc(N(C)C)nc(N(C)C)n1` [Altretamine (Hexalen)], the “growth inhibition” value stood at 0.485. The same measure for `Cc1[nH]c(/C=C2\C(=O)Nc3ccc(S(=O)(=O)N(C)c4cccc(Cl)c4)cc32)c(C)c1C(=O)N1CCN(C)CC1`: 0.552; for `O=C(O[C@@H]1Cc2c(O)cc(O)cc2O[C@@H]1c1cc(O)c(O)c(O)c1)c1cc(O)c(O)c(O)c1` [(-)-Epigallocatechin gallate]: 0.559; for `CCc1c2c(nc3ccc(OC(=O)N4CCC(N5CCCCC5)CC4)cc13)-c1cc3c(c(=O)n1C2)COC(=O)[C@]3(O)CC` [Irinotecan HCl Trihydrate (Campto)]: 0.51. Next, `S=C(NCc1ccc2c(c1)OCO2)N1CCN(c2ncnc3c2oc2ccccc23)CC1` [Amuvatinib (MP-470)]: 0.68; `COc1ccc2c3n(c(=NC(=O)c4cccnc4)nc2c1OC)CCN3`: 0.569; `C#Cc1cccc(Nc2ncnc3cc(OCCOC)c(OCCOC)cc23)c1` [Erlotinib HCl]: 0.524. The same measure for `Cc1ccc(-c2cc(C(F)(F)F)nn2-c2ccc(S(N)(=O)=O)cc2)cc1` [Celecoxib]: 0.512.

Take `N#CC[C@H](C1CCCC1)n1cc(-c2ncnc3[nH]ccc23)cn1`: the “growth inhibition” value was 0.488.

As for `CCc1cncnc1N1CCN(Cc2nc3ccc(C(F)(F)F)cc3[nH]2)CC1`, the “growth inhibition” value stood at 0.587. In the case of `CCN(CC)C(=S)SSC(=S)N(CC)CC` [Disulfiram (Antabuse)], the “growth inhibition” value worked out at 0.549. Take `CC(C)[C@H](C(=O)Nc1ccc(C(=O)NO)cc1)c1ccccc1`: the “growth inhibition” value turned out to be 0.599.

For `CC(=O)O[C@]1(C(C)=O)CC[C@H]2[C@@H]3C=C(C)C4=CC(=O)CC[C@]4(C)[C@H]3CC[C@@]21C` [Megestrol Acetate], the “growth inhibition” value amounted to 0.551. Next, `COc1cc2ncnc(Nc3cccc(Br)c3)c2cc1OC`: 0.516; `N#Cc1ccc(C(c2ccc(C#N)cc2)n2cncn2)cc1` [Letrozole]: 0.535; `CC(=O)c1c(C)c2cnc(Nc3ccc(N4CCNCC4)cn3)nc2n(C2CCCC2)c1=O`: 0.545.

For `COc1cccc2c1C(=O)c1c(O)c3c(c(O)c1C2=O)C[C@@](O)(C(=O)CO)C[C@@H]3O[C@H]1C[C@H](N)[C@H](O)[C@H](C)O1` [Doxorubicin (Adriamycin)], the “growth inhibition” value came to 0.933. The same measure for `CC(C)(C)c1[nH]cnc1/C=c1\[nH]c(=O)/c(=C/c2ccccc2)[nH]c1=O` [NPI-2358 (Plinabulin)]: 0.574. As for `COc1cc(Nc2ncc3c(n2)-c2ccc(Cl)cc2C(c2c(F)cccc2OC)=NC3)ccc1C(=O)O` [MLN8237 (Alisertib)], the “growth inhibition” value amounted to 0.572.

For `O=c1[nH]cc(F)c(=O)[nH]1` [Adrucil (Fluorouracil)], the “growth inhibition” value turned out to be 0.555. The same measure for `CC(C)c1ccc(Cn2ccc3c4c(N)nc(NC5CC5)nc4ccc32)cc1`: 0.712; for `CC/C(=C(\c1ccccc1)c1ccc(OCCN(C)C)cc1)c1ccccc1` [Tamoxifen Citrate (Nolvadex)]: 0.656. Turning to `Cn1cc(C2=C(c3ccc(Cl)cc3Cl)C(=O)NC2=O)c2ccccc21`, the “growth inhibition” value amounted to 0.555. As to `c1ccc(-c2nn3c(c2-c2ccnc4cc(OCCN5CCOCC5)ccc24)CCC3)nc1`, the “growth inhibition” value is 0.558. As to `O=C(NCCS(=O)(=O)c1ccc(C(F)(F)F)cn1)c1ccc(Cl)cc1`, the “growth inhibition” value stood at 0.579. The same measure for `Cc1ccc(S(=O)(=O)C=CC#N)cc1`: 0.534; for `CCC1=C[C@@H]2CN(C1)Cc1c([nH]c3ccccc13)[C@@](C(=O)OC)(c1cc3c(cc1OC)N(C)[C@H]1[C@@](O)(C(=O)OC)[C@H](OC(C)=O)[C@]4(CC)C=CCN5CC[C@]31[C@@H]54)C2` [Vinorelbine (Navelbine)]: 0.969. The same measure for `Cc1cc(Nc2cc(N3CCN(C)CC3)nc(/C=C/c3ccccc3)n2)n[nH]1`: 0.521; for `CN(N=O)C(=O)N[C@@H](C=O)[C@@H](O)[C@H](O)[C@H](O)CO` [Streptozotocin (Zanosar)]: 0.516.
